# PubChem BioAssay (EPA / NIEHS)
# Records with an inconclusive call do not appear. Activity calls are given as the source filed them. How the source made its calls: active means hit-call score of the fitted dose curve at least 0.9, where 1 is the maximum; inconclusive means response in the unintended direction; inactive means score below 0.9.
# Assay: ACEA_ER_AUC_viability: ACEA Biosciences xCELLigence Real-Time Cell Analysis on Estrogen Receptor Agonism for Viability (AID 2283782);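 further: continuous compound exposure with impedance area under curve over 80 h; hit means loss of impedance signal meaning reduced cell growth or viability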
# Procedure, shortened: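 T-47D human breast cells in phenol red-free RPMI1640 with 10% charcoal-stripped FBS were dosed with an 8-point 1:4 dilution series from 100 uM top final concentration, in duplicate. Impedance-based growth was followed for 80 h; AUC analysed versus DMSO.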
Compound,outcome,AC50
CC(=O)Nc1ccc(C)cc1C,inactive,
CCCCCCCCCCCCCC(=O)O,inactive,
Nc1cc([N+](=O)[O-])ccc1Cl,,76.3 µM (active)
CC1=CCC2C(C1)C2(C)C (centres undefined),inactive,
CC(C)(COC(=O)c1ccccc1)COC(=O)c1ccccc1,,72.8 µM (active)
CCC(=O)OCCC(C)CCC=C(C)C (centres undefined),,78.6 µM (active)
CC(=O)/C=C/C1=C(C)CCCC1(C)C,,9.92 µM (active)
Nc1cc(N)cc(C(=O)O)c1,inactive,
O=C1CCCCCCCCCCCCCCO1,inactive,
O=c1oc(=O)c2cc3c(=O)oc(=O)c3cc12,inactive,
CCCC(=O)c1cc(O)c(O)cc1O,inactive,
CCCCN,,45.1 µM (active)
Cc1cccc(C)c1C,,26.4 µM (active)
CC(CCO)CCCC(C)(C)O (centres undefined),,50.5 µM (active)
Cc1ccc(C=O)s1,,50 µM (active)
CCCCCC(=O)OCCc1ccccc1,,78.9 µM (active)
CO[Si](CCCn1c(=O)n(CCC[Si](OC)(OC)OC)c(=O)n(CCC[Si](OC)(OC)OC)c1=O)(OC)OC,,21.7 µM (active)
CCCCCNCCCCC,inactive,
CC(=O)[O][Al][O]C(C)=O,,9.92 µM (active)
CC(C#N)(CCC(=O)O)N=NC(C)(C#N)CCC(=O)O (centres undefined),inactive,

Compound,outcome,AC50
C=CC(C)(CCC=C(C)C)OC=O (centres undefined),inactive,
Cc1cccc(C)c1[N+](=O)[O-],inactive,
Clc1cccc(Cl)n1,inactive,
CC(=O)OCC=Cc1ccccc1,inactive,
CCC(C)(O)CCC=C(C)C (centres undefined),,79.1 µM (active)
C=CC(=O)NCOCC(C)C,inactive,
O=S(=O)(O)NC1CCCCC1,,50 µM (active)
CCO[Si](CCCS)(OCC)OCC,inactive,
CC(C)C(C)(C)C(C)(C)C(C)(C)S,inactive,
CC(C)(C)NC(N)=O,inactive,
CC(C)=CCC/C(C)=C/COC=O,inactive,
CNC[C@H](O)c1cccc(O)c1,,50 µM (active)
Nc1ccc(S(N)(=O)=O)cc1,inactive,
CC(=O)C(=O)O,,78 µM (active)
Clc1nc(C(Cl)(Cl)Cl)c(Cl)c(Cl)c1Cl,,24.1 µM (active)
CCCCCCCCCCCCCCCC(=O)O,,84.3 µM (active)
CC(C)=CCC[C@H](C)CC=O,inactive,
CCC(O)CO (centres undefined),,26 µM (active)
CC1=CCC(O)(C(C)C)CC1 (centres undefined),inactive,
